For 16 molecules, cell number and H1.0 immunofluorescence intensity results are on record in the supplement of paper PMC7156485.

Holding throughout (conditions): concentration: 10 µM; 24 h
In experiment [1] the test system is HCC1569. The experiment can be described thus: cell number relative to DMSO (% of DMSO); higher = more cells (less growth inhibition / toxicity). An outline of the steps: (§1)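 H1.0 nuclear intensity or cell number is expressed as percent of the plate control, with the median of replicates taken. HCC1569 and TDF cells were treated with compounds at 10 µM for 24 h at 37 °C, in triplicate, then fixed and immunostained for H1.0 with DAPI as a nuclear stain. HCC1569 values were smoothed to correct for positional effects.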

For experiment [2], the system named is TDF. The description is as above. The method in brief: as §1
Experiment [3] deals with TDF. The experiment can be described thus: H1.0 immunofluorescence intensity relative to DMSO (% of DMSO); higher = stronger H1.0 induction, active = 120 or more. The method in brief:
as §1

Experiment [4] deals with HCC1569. The experiment is described as follows: H1.0 immunofluorescence intensity relative to DMSO (% of DMSO); higher = stronger H1.0 induction, active = 140 or more. The method in brief: as §1

Structures are written as SMILES. ± gives the standard deviation of the averaged measurements.
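For H1.0 immunofluorescence intensity relative to DMSO in this document: TDF is a line of transformed human dermal fibroblasts of mesenchymal origin.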
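For cell number relative to DMSO in this document: TDF denotes transformed human dermal fibroblasts of mesenchymal origin.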

`CC(NC(=O)C(C#N)=Cc1ccc(O)c(O)c1)c1ccccc1` (centres undefined) [Tyrphostin AG 835]: the cell number in the experiment with HCC1569 [1] and in the experiment on TDF [2] was 87.3 throughout. For the same molecule, the H1.0 immunofluorescence intensity in the experiment with TDF [3] was 75 (inactive); in the experiment on HCC1569 [4] it was 114 (inactive).
Turning to `C[N+](C)(CCCCCC[N+](C)(C)CCCN1C(=O)c2cccc3cccc(c23)C1=O)CCCN1C(=O)c2cccc3cccc(c23)C1=O.[Br-].[Br-]`, the cell number stood at 100 in the experiment with HCC1569 [1] and 101 in the experiment with TDF [2]. The H1.0 immunofluorescence intensity is 97.2 (inactive) with TDF [3] and 108 (inactive) with HCC1569 [4].
The like results for `O=c1oc2ccccc2c(O)c1Cc1c(O)c2ccccc2oc1=O` [Dicoumarol] were, in that order, 99.6, 94.5, 99 (inactive) and 98.4 (inactive).
Turning to `O=S(=O)(c1cccc2cnccc12)N1CCCNCC1`, the cell number in the experiment on HCC1569 [1] was 107; in the experiment on TDF [2] it was 102. Also, the H1.0 immunofluorescence intensity in the experiment on TDF [3] was 88 (inactive); in the experiment on HCC1569 [4], 98.2 (inactive).
For the molecule `COc1ccc(S(=O)(=O)N(CCO)c2ccccc2CN(C)CC=Cc2ccc(Cl)cc2)cc1`, the cell number in the experiment with HCC1569 [1] turned out to be 74.4; in the experiment with TDF [2], 86.7. Also, the H1.0 immunofluorescence intensity with TDF [3] was 103 (inactive); with HCC1569 [4] it was 183 (active).
The like results for `COCCOC(=O)C1=C(C)NC(C)=C(C(=O)OC(C)C)C1c1cccc([N+](=O)[O-])c1` (centres undefined) [Nimodipine] were, in that order, 100 ± 2.9, 106 ± 3.4, 91.6 (inactive) and 104 (inactive).
The like results for `COc1ccc(C2OCC3C(c4ccc(OC)c(OC)c4)OCC23)cc1OC` (centres undefined) [Eudesmine] were, in that order, 102, 104, 97.6 (inactive) and 107 (inactive).
In the case of `CCCCCC(O)C=CC1C=CC(=O)C1CCCCCCC(=O)O` (centres undefined) [Prostaglandin A1], the values for the cell number with HCC1569 [1] and in the experiment with TDF [2] were 97 ± 5.2 and 98 ± 2.2, respectively. For the same molecule, the H1.0 immunofluorescence intensity with TDF [3] was 93.3 (inactive); with HCC1569 [4] it was 93.8 (inactive).
Take `Cc1c(C)c2c(c(C)c1O)CCC(C)(C(=O)O)O2` (centres undefined) [Trolox]: the cell number in the experiment on HCC1569 [1] and in the experiment on TDF [2] was 101 each time. Also, the H1.0 immunofluorescence intensity in the experiment with TDF [3] is 94.4 (inactive); in the experiment with HCC1569 [4], 91.3 (inactive).
As to `O=c1c2ccccc2nc2n1CCc1c-2[nH]c2ccccc12` [Rutaecarpine], the cell number in the experiment on HCC1569 [1] turned out to be 102 ± 6.6; with TDF [2], 103.4 ± 0.87. In addition, the H1.0 immunofluorescence intensity with TDF [3] is 94.9 (inactive); with HCC1569 [4] it was 102 (inactive).
The like results for `CC1Cc2ccccc2N1NC(=O)c1ccc(Cl)c(S(N)(=O)=O)c1` (centres undefined) [Indapamide] were, in that order, 106, 101, 88.5 (inactive) and 112 (inactive).
As to `CC[N+](CC)(CC)CC(=O)Nc1c(C)cccc1C.[Br-]` [Lidocaine N-ethyl bromide quaternary salt], the values for the cell number with HCC1569 [1] and with TDF [2] were 106 and 108, respectively. Also, the H1.0 immunofluorescence intensity in the experiment on TDF [3] was 88.4 (inactive); with HCC1569 [4], 94.3 (inactive).
For the molecule `O.c1cnc2c(c1)ccc1cccnc12` [1,10-Phenanthroline monohydrate], the cell number in the experiment on HCC1569 [1] was 77.2; with TDF [2], 44.8. Moreover, the H1.0 immunofluorescence intensity in the experiment with TDF [3] is 108 (inactive); in the experiment on HCC1569 [4], 93.9 (inactive).
As to `O=C(O)CC/C=C\C[C@H]1CO[C@@H](c2ccccc2Cl)O[C@H]1c1ccccc1O`, the cell number in the experiment on HCC1569 [1] came to 100; with TDF [2] it was 96.5. For the same molecule, the H1.0 immunofluorescence intensity in the experiment with TDF [3] was 95.5 (inactive); with HCC1569 [4], 108 (inactive).
Turning to `COc1cc(-c2oc3cc(O)ccc3c(=O)c2O)ccc1O` [Geraldol], the cell number in the experiment with HCC1569 [1] stood at 85.9; in the experiment with TDF [2], 73.9. The results for the H1.0 immunofluorescence intensity in the experiment on TDF [3] and in the experiment with HCC1569 [4] were 95.2 (inactive) and 99.4 (inactive), respectively.
As to `O=C(O)c1cc([N+](=O)[O-])ccc1NCCCc1ccccc1` [5-Nitro-2-(3-phenylpropylamino)benzoic acid], the cell number in the experiment on HCC1569 [1] turned out to be 105; with TDF [2], 102. In addition, the results for the H1.0 immunofluorescence intensity with TDF [3] and in the experiment with HCC1569 [4] were 91 (inactive) and 88.1 (inactive), respectively.
